Measured values taken from PubChem BioAssay AID720514 (Broad Institute, 2013).
The campaign covered roughly 2,100 compounds. About 300 (14%) were called active. About 2% were inconclusive and are not listed.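 The calls were made as follows: active = every replicate test run called active, with the signal falling and half-maximal concentration within twice the top valid dose; inconclusive = the replicate test runs disagree in their calls; inactive = every test run inactive, including effects in the opposite direction.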 These entries were drawn from the full list. Potency and affinity values are given separately.

assay: reduced cellular PGC1a acetyl-lysine signal – cell-based, cherry-picked samples, dose response (AID 720514); details: U2OS PGC1a acetylation, AlphaLISA, overnight; series mostly up to 19.5 µM; activity change, negative = inhibition: at the top concentration;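 also: 0% = neutral control wells and -100% = positive control wells; actives lower the acetylation signal so they count as inhibitors of PGC1a acetylation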

Activity change, negative = inhibition, inactive:
CCOC(=O)C1=CC[C@@H](c2ccc([N+](=O)[O-])cc2)N(S(=O)(=O)c2ccc(C)cc2)[C@H]1c1ccccc1 59.6% [at 10 µM], Cc1ccc(-c2nnc(N3CCN(C(=O)COc4ccccc4)CC3)c3ccccc23)cc1 63.9%, CN1/C(=C\C(=O)c2cccc(S(=O)(=O)N3CCCCC3)c2)C(C)(C)c2ccccc21 45.8%, CCOc1ccccc1CN1CCN(C2CCC2)CC1CCO (centres undefined) 49.6%, CC(=O)c1cccc(N(C(=O)Cn2nnc3ccccc32)C(C(=O)NCc2ccccc2)c2ccccn2)c1 (centres undefined) 95.9%, COc1ccc(OC)c(NC(=O)CSc2nnc(-c3cccnc3)s2)c1 252%, COc1ccc(-c2nc(N)c(C#N)c(-c3cccnc3)c2C)cc1 159%, CCCOc1ccc(C(=O)Nc2cccnc2)cc1 133% [at 10 µM], CCOC(=O)c1c(-c2ccc(C)cc2C)csc1NC(=O)CSc1nnnn1C 60.1%, CCOC(=O)c1oc2ccc(S(=O)(=O)N3CCC(C)CC3)cc2c1C 48.1%, O=C(CCCn1c(=O)[nH]c2cc(Cl)ccc2c1=O)NCCC1=CCCCC1 27.5%, C[C@@H]1CN([C@H](C)CO)C(=O)c2c(c3ccccc3n2C)-c2ccccc2CO[C@@H]1CN(C)C(=O)Nc1ccccc1C(F)(F)F 267%, COc1cc(OC)c2c(-c3cccc(-c4cccc(C)c4)c3)cc(=O)oc2c1 120% [at 10 µM], COc1ccc(CCNC(=O)c2cc(-c3ccco3)on2)cc1OC 99.9% [at 10 µM], O=C1OC(Oc2ccc(Br)cc2)(c2ccccc2)c2ccccc21 (centres undefined) 149%, CC(=O)c1ccc(NC(=O)N2CCc3ccccc3C2)cc1 225%, CC(=O)c1cccc(N(C(=O)c2cnccn2)C(C(=O)NCc2ccccc2)c2ccco2)c1 (centres undefined) 69.2%, C[C@H]1CN([C@@H](C)CO)C(=O)c2cccc(NC(=O)c3cnccn3)c2O[C@H]1CN(C)Cc1ccc(C(=O)Nc2ccccc2N)cc1 369% [at 21 µM], C[C@H](CO)N1C[C@H](C)[C@@H](CN(C)Cc2ccc3c(c2)OCO3)Oc2ccc(NC(=O)Nc3ccc4c(c3)OCO4)cc2CC1=O 44.8%, C[C@@H]1CN([C@@H](C)CO)C(=O)c2cccc(NC(=O)c3ccc(-c4nccs4)cc3)c2O[C@@H]1CN(C)C(=O)Nc1ccc(C(F)(F)F)cc1 10.9%, C[C@H]1CN([C@@H](C)CO)C(=O)c2cccc(NC(=O)Nc3cccc4ccccc34)c2O[C@H]1CN(C)Cc1ccc(C(=O)Nc2ccccc2N)cc1 270%, C[C@@H]1CN([C@@H](C)CO)C(=O)Cc2cc(NC(=O)Cc3ccccc3)ccc2O[C@H]1CN(C)C(=O)Nc1ccccc1 34.5%, Cc1cc(Cn2nc(C(=O)NCc3cccc(C(F)(F)F)c3)cc2-c2ccccc2)on1 84.2%, C[C@@H]1CN([C@@H](C)CO)C(=O)c2c(c3ccccc3n2C)-c2ccccc2CO[C@@H]1CN(C)C(=O)Nc1cccc(C(F)(F)F)c1 90.9%, C=C/C=C/[C@@H]1C(=C)CN2[C@H]1[C@H](Cc1ccccc1)OC(=O)[C@@H]2Cc1ccccc1 59.2%, O=C(NCCC(c1ccccc1)c1ccccc1)c1ccc(Br)o1 108%, CC(C)[C@H](C)NC(=O)N(C)C[C@H]1OCc2ccccc2-c2c(n(C)c3ccccc23)C(=O)N([C@H](C)CO)C[C@H]1C 87.6%, COc1ccc2c(c1)CCc1c(C(=O)NCCCn3ccnc3)noc1-2 42.4%, Cc1ccc(S(=O)(=O)N[C@@H]2C=C[C@H](CC(=O)NCCN3CCCCC3)O[C@@H]2CO)cc1 48.1%, CCCCC(=O)Nc1ccc(C(=O)NCCCn2ccnc2)cc1 343%, OC[C@H]1O[C@@H](n2cnc3c(NCc4ccco4)ncnc32)[C@H](O)[C@@H]1O 67%, O=C(Nc1ccc(F)cc1)N1CCCCN2[C@@H](CO)[C@@H](c3ccc(C#Cc4ccccc4)cc3)[C@@H]2C1 32.9% [at 10 µM], O=C(Nc1ccc(F)cc1)N1CCN(c2nc3ccccc3s2)CC1 99.3%, O=C(Nc1ccccc1F)N1CCCCN2[C@H](CO)[C@H](c3ccc(C#Cc4ccccc4)cc3)[C@H]2C1 8.04%, O=c1[nH]nc(SCCS(=O)(=O)c2ccc(F)cc2)n1-c1ccccc1 64.8%, Cc1cc(C)cc(N(CC(=O)NC2CC3CCC2C3)S(C)(=O)=O)c1 (centres undefined) 52.8%, O=C(CN1CCC(N2CCCCC2)CC1)N1CCCc2ccccc21 75.2%, CCCc1cc2c(cc1N(C)S(=O)(=O)c1ccccc1)OCO2 70.3%, Cc1ccc(NC(=O)CN2CCC(NC(=O)Cc3ccccc3)CC2)c(C)c1 132%, O=C(Nc1ccccc1-c1ccccc1)NC1CC2CCCC(C1)N2Cc1ccc(F)cc1 (centres undefined) 51.3%, Cc1nn2c(NCCCN3CCOCC3)c3c(nc2c1-c1ccccc1)CCC3 73.2%, O=C(Cn1nc(C(=O)O)c2ccccc2c1=O)Nc1cccc(Br)c1 25.1%, COC(=O)c1cc2ccsc2n1CC(=O)Nc1cc(Cl)ccc1OC 77.8%, Cc1ccc(/C(N)=N/OC(=O)c2ccco2)cc1 305%, CCCCN(CCCC)S(=O)(=O)c1ccc2oc(C(=O)N3CCOCC3)c(C)c2c1 114%, COC(=O)[C@@]1(C)[C@H]2C(=O)N(Cc3ccccc3)C(=O)[C@H]2[C@H]2CN=C(SCC3CC3)N21 45.1%, COc1ccc(-n2c(=O)c3c4c(sc3n3c(=S)[nH]nc23)CCC4)cc1 238%, CCOc1ccc(NC(=O)CN2CCC(n3cnc4cc(F)ccc43)CC2)cc1 93.8%, CO[C@@H](C(=O)N(C)C[C@H]1OCc2ccccc2-c2c(n(C)c3ccccc23)C(=O)N([C@H](C)CO)C[C@H]1C)c1ccccc1 104% [at 21 µM], Cc1ccc(Cl)cc1NC(=O)Cn1nc(-c2cccs2)ccc1=O 77%, Cc1ccccc1NC(=O)c1nc(S(C)(=O)=O)ncc1Cl 46.6% [at 10 µM], C[C@@H]1CN([C@H](C)CO)C(=O)c2c(c3ccccc3n2C)-c2ccccc2CO[C@@H]1CN(C)C(=O)Nc1ccc2c(c1)OCO2 102%, CC(Oc1ccc(Cl)cc1Cl)c1nc(-c2ccc(NC(=O)c3cccnc3)cc2)no1 (centres undefined) 232% [at 5 µM], Cc1ccc(-c2nn(C)c(=O)c3ccccc23)cc1S(=O)(=O)NCCN(C)C 32%, O=C(C[C@H]1CC[C@H](NC(=O)NC2CCCCC2)[C@H](CO)O1)NCc1ccc(Cl)cc1 39.8%, CCCCSc1ccc(NC(=O)c2cccnc2)cc1 221%, CCn1c(SCC(N)=O)nnc1C(C)C 47.9%, O=C1NC(=Nc2ccccc2Cl)S/C1=C\c1cccc([N+](=O)[O-])c1O 47.6%, CC1(Cc2ccc(Cl)s2)C(=O)Nc2c(Cl)ccc(Cl)c21 (centres undefined) 39.8%, O=C(NCc1ccccc1)N1CCC(n2cnc3cc(F)ccc32)CC1 143%, COc1ccc(C(=O)NN(C)c2nc(-c3ccccc3)cc(C)c2S(C)(=O)=O)cc1 45.8%, O=C(NCc1ccccc1)c1ccc(NC(=O)C2CC2)cc1 68.6%, CSc1nn(-c2ccc(C(=O)OC(C(=O)NC(N)=O)C(C)C)cc2)c(=S)s1 (centres undefined) 60.7%, CC(=O)Nc1ccc(NC(=O)CN(c2cc(Cl)ccc2Cl)S(C)(=O)=O)cc1 264%, Cc1nc(N2CCN(S(=O)(=O)c3ccc(F)cc3)CC2)c2c(-c3cccs3)csc2n1 57.9%, Cc1ccc(S(=O)(=O)NC(CC(C)C)C(=O)N2CCCCCCC2)cc1 (centres undefined) 129%, Nc1ccccc1Oc1ncc(C(F)(F)F)cc1Cl 66.8% [at 10 µM], O=[N+]([O-])c1ccc(S(=O)(=O)c2cccc(C(F)(F)F)c2)nc1 88.2% [at 10 µM], CCOC(=O)c1sc2nc(C)nc(NCc3ccccc3OC)c2c1C 33.3%, CCO[C@H]1OC(C(=O)Nc2ccccc2)=C[C@@H](c2csc3ccccc23)[C@@H]1CCCO 53.7%, O=C(NCCCN1CCOCC1)c1ccccc1N1C(=O)[C@@H]2Cc3c([nH]c4ccccc34)C(c3ccccc3)N2C1=O (some centres undefined) 76.8% [at 10 µM], O=C(Cc1ccccn1)NCC[C@@H]1CC[C@@H](NC(=O)Nc2ccc(C(F)(F)F)cc2)[C@@H](CO)O1 -20.7%, O=C(Cc1ccccn1)NCC[C@@H]1CC[C@H](NC(=O)Nc2ccc(C(F)(F)F)cc2)[C@@H](CO)O1 3.56%, Cc1cccc2sc(N3CCN(C(=O)c4cccs4)CC3)nc12 45.5%
